Records with an inconclusive call do not appear. Values without a mark were called inactive. The source made the active and inactive calls. Calls come from the whole dose curve; as a rule, active = well fitted curve in the direction sought with a large enough effect; inconclusive = small, poorly fitted or top-dose-only effect, or another doubt; inactive = no such curve, though single readings can be large; an effect the other way counts as inactive or inconclusive.

One assay has as its system C33A. The assay can be described thus: Primary qHTS to identify gynecologic anti-cancer compounds using libraries of approved drugs and bioactive compounds (AID 1345084). Note: nearly all actives have a fitted effect of over 55% in size. Particulars: Gynecologic cancer cell panel viability, ATPlite luminescence, 48 h; series mostly up to 57.5 µM. The method, boiled down: (§1)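 Cells, 1,000 per well, were allowed to settle for 16 h at 37 C before compound addition. Five concentrations were tested for 48 h, and viability was read by ATPlite luminescence after 15 min at room temperature.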

A further assay has as its system CAOV3. The description is as above. Particulars: Gynecologic cancer cell panel viability, ATPlite luminescence, 48 h; series mostly up to 57.5 µM. In outline: as §1
In a further assay the test system is CASKI. The description is as above. As to conditions: Gynecologic cancer cell panel viability, ATPlite luminescence, 48 h; series mostly up to 57.5 µM. In outline:
as §1
For orientation: In ATP-based viability assays light output follows the ATP content of the culture.

The test system of another assay is Es-2. The description is as above. As to conditions: Gynecologic cancer cell panel viability, ATPlite luminescence, 48 h; series mostly up to 57.5 µM. The method, boiled down:
as §1

In another assay the test system is Hek293T. The assay is described as above. As to conditions: Gynecologic cancer cell panel viability, ATPlite luminescence, 48 h, control line for the selectivity index; series mostly up to 57.5 µM. In outline:
as §1

In a further assay the test system is JEG-3. The assay is described as above. Particulars: Gynecologic cancer cell panel viability, ATPlite luminescence, 48 h; series mostly up to 57.5 µM. In outline:
as §1

The next assay relates to OV90. The assay is described as above. As to conditions: Gynecologic cancer cell panel viability, ATPlite luminescence, 48 h; series mostly up to 57.5 µM. The method, boiled down:
as §1

Another assay relates to PA-1. The description is as above. As to conditions: Gynecologic cancer cell panel viability, ATPlite luminescence, 48 h; series mostly up to 57.5 µM. The method, boiled down:
as §1

The subject of a further assay is SKOV3. The assay is described as above. Particulars: Gynecologic cancer cell panel viability, ATPlite luminescence, 48 h; series mostly up to 57.5 µM. The method, boiled down: as §1
In the next assay the test system is Tov-21-G. Described as above. As to conditions: Gynecologic cancer cell panel viability, ATPlite luminescence, 48 h; series mostly up to 57.5 µM. The method, boiled down:
as §1

A further assay relates to Tov112D. The description is as above. Particulars: Gynecologic cancer cell panel viability, ATPlite luminescence, 48 h; series mostly up to 57.5 µM. In outline:
as §1

For another assay, the system named is HeLa. The description is as above. As to conditions: Gynecologic cancer cell panel viability, ATPlite luminescence, 48 h; series mostly up to 57.5 µM. In outline: as §1
Another assay has as its system MKL-2. In words: qHTS assay to identify novel small-molecules to repurpose for Merkel cell carcinoma treatment (AID 1296009). Note: nearly all actives have a fitted effect of over 60% in size. As to conditions: MCC and control cell lines, CellTiter-Glo viability, 72 h; series mostly up to 46 µM. The method, boiled down: (§2)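 After compound transfer in DMSO, plates were kept 72 hr at 37 degree celsius. Luminescent ATP signal from CellTiter-Glo served as viability measure, normalized against DMSO and no-cell controls.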

In another assay the test system is NIH3T3. The assay is described as above. Particulars: MCC and control cell lines, CellTiter-Glo viability, 72 h; at 44.8 µM (top of the series) unless noted. The method, boiled down: as §2
The next assay deals with UISO. Described as above. Particulars: MCC and control cell lines, CellTiter-Glo viability, 72 h; series mostly up to 46 µM. In outline: as §2
A further assay has as its system MKL-1. The description is as above. Particulars: MCC and control cell lines, CellTiter-Glo viability, 72 h; series mostly up to 46 µM. The method, boiled down:
as §2

The subject of a further assay is WaGa. The description is as above. As to conditions: MCC and control cell lines, CellTiter-Glo viability, 72 h; series mostly up to 46 µM. The method, boiled down: as §2
In another assay the test system is MCC-26. The assay is described as above. As to conditions: MCC and control cell lines, CellTiter-Glo viability, 72 h; series mostly up to 46 µM. In outline: as §2
% is set by controls: 0 for no effect and ±100 for the full control effect; potency is the fitted concentration of half-maximal effect.

For the compound `Nc1ccc(O)cc1`, the Potency entry in the assay with C33A, in the assay with CAOV3, in the assay on CASKI, with Es-2, in the assay with Hek293T and in the assay with JEG-3 was “inactive” throughout. The Potency result in the assay with OV90, with PA-1, in the assay on SKOV3, in the assay on Tov-21-G and in the assay with Tov112D was “inactive” each time.
In the case of `CC1CN(c2cc3c(cc2F)c(=O)c(C(=O)O)cn3-c2ccc(F)cc2F)CCN1` (stereo not given), the Potency result in the assay on C33A, in the assay with CAOV3, with CASKI and in the assay with Es-2 was “inactive” in each case. Moreover, the activity change, negative = cytotoxicity in the assay with HeLa was 5.19% [at 6.55 µM]; in the assay on Hek293T it was -5.43% [at 6.55 µM]; in the assay with JEG-3 it was 13.6% [at 6.55 µM]; with OV90 it was 18.6% [at 6.55 µM]; with PA-1, 6.96% [at 6.55 µM]; with SKOV3, -2.15% [at 6.55 µM]. The values for the activity change, negative = cytotoxicity in the assay on Tov-21-G and with Tov112D were -0.759% [at 6.55 µM] and -5.84% [at 6.55 µM], respectively.
As to `Nc1cc(C(F)(F)F)ccc1S`, the Potency was 11.9 µM (active) with MKL-2 and 13.3 µM (active) in the assay on UISO. In addition, the compound was called inactive in the assay on NIH3T3. For the same compound, the Potency result in the assay on C33A, in the assay on CAOV3, in the assay on CASKI, in the assay with Es-2, in the assay with HeLa and with Hek293T was “inactive” in each case. For the same compound, the Potency entry in the assay on JEG-3, with OV90, in the assay with PA-1, with SKOV3, in the assay on Tov-21-G and with Tov112D was “inactive” each time.
For the compound `O=[N+]([O-])c1ccc(-c2nc(-c3ccc(F)cc3)c(-c3ccncc3)[nH]2)cc1`, the Potency result with C33A, in the assay with CAOV3, in the assay with CASKI, in the assay on Es-2, in the assay on HeLa and in the assay on Hek293T was “inactive” each time. In addition, the Potency entry with JEG-3, in the assay on OV90, with PA-1, in the assay on Tov-21-G and in the assay with Tov112D was “inactive” in each case.
Regarding `CC(C)(C)c1ccc(O)c(O)c1`, the Potency with MKL-1 is 6.86 µM (active); in the assay with MKL-2 it was 6.11 µM (active); in the assay on UISO it was 15.4 µM (active); in the assay with WaGa, 10.9 µM (active); in the assay with OV90, 35.5 µM (active); with SKOV3, 31.6 µM (active).
For the compound `NC(=O)C1(N2CCCCC2)CCN(CCCN2c3ccccc3CCc3ccc(Cl)cc32)CC1`, the Potency in the assay with C33A was 25.1 µM (active); in the assay with OV90, 22.4 µM (active).
Regarding `Nc1ncnc2n[nH]c(Nc3ccc(F)cc3)c12`, the Potency in the assay with PA-1 was 25.1 µM (active).
Regarding `COc1c(N2C[C@@H]3CCCN[C@@H]3C2)c(F)cc2c(=O)c(C(=O)O)cn(C3CC3)c12`, the Potency result with C33A, with CAOV3, in the assay with CASKI, in the assay on Es-2, with HeLa and with Hek293T was “inactive” each time. Also, the Potency result with JEG-3, with OV90, with PA-1, in the assay on SKOV3, with Tov-21-G and with Tov112D was “inactive” in each case.
For `CN(C)c1cc2c(Nc3ccc4c(cnn4Cc4ccccc4)c3)ncnc2cn1`, the Potency result with C33A, in the assay on CAOV3, in the assay with CASKI, in the assay on Es-2, with HeLa and in the assay on Hek293T was “inactive” in each case. The Potency entry in the assay with JEG-3, with OV90, in the assay with SKOV3, in the assay on Tov-21-G and in the assay on Tov112D was “inactive” each time.
Regarding `CCC1=C[C@@H]2CN(C1)Cc1c([nH]c3ccccc13)[C@@](C(=O)OC)(c1cc3c(cc1OC)N(C)[C@H]1[C@@](O)(C(=O)OC)[C@H](OC(C)=O)[C@]4(CC)C=CCN5CC[C@]31[C@@H]54)C2`, the Potency with MKL-2 was 0.0188 µM (active); in the assay with UISO, 0.0119 µM (active); in the assay with CAOV3 it was 10 µM (active).
`O=C(Nc1ccc(Cl)cc1)Nc1ccc(Cl)c(Cl)c1`: the Potency was 18.8 µM (active) with MKL-1, 5.96 µM (active) in the assay with MKL-2, 10.6 µM (active) in the assay on UISO and 21.1 µM (active) in the assay on WaGa. The Potency result in the assay with CASKI and with Tov-21-G was “inactive” throughout.
On to `O=C(Nc1ccc(Cl)cc1)Nc1ccc(Cl)c(C(F)(F)F)c1`, for which the Potency was 21.1 µM (active) in the assay on MKL-1; 7.5 µM (active) in the assay with MKL-2; 10.6 µM (active) with UISO; 26.6 µM (active) in the assay with WaGa; 17.8 µM (active) with C33A; 28.2 µM (active) in the assay with Es-2. The Potency in the assay with HeLa was 14.1 µM (active); with Hek293T it was 14.1 µM (active); in the assay with OV90, 25.1 µM (active); in the assay with Tov112D, 31.6 µM (active). Besides, in the assay with JEG-3, the Potency entry was “inactive”.
As to `COc1ccc([C@@H]2Sc3ccccc3NC(=O)[C@@H]2O)cc1`, the Potency result with MCC-26, in the assay on MKL-2, in the assay with C33A, with CAOV3, in the assay with CASKI and with Es-2 was “inactive” throughout. The Potency result with HeLa, with JEG-3 and in the assay on OV90 was “inactive” each time.
As to `O=C1NC(=O)/C(=C/c2ccc3c(c2)OC(F)(F)O3)S1`, the Potency result in the assay on C33A, in the assay with CAOV3, in the assay on CASKI, in the assay with Hek293T, with SKOV3 and with Tov-21-G was “inactive” throughout. Besides, in the assay on Tov112D, the Potency entry is “inactive”.
Consider `O=C1NC(c2cccc([N+](=O)[O-])c2)=CCN1c1ccccc1O`, for which the Potency result with C33A, in the assay on CAOV3, in the assay on Es-2, with HeLa, in the assay with OV90 and in the assay on PA-1 was “inactive” throughout. In the assay on Tov-21-G, the Potency result is “inactive”.
As for `CN1CC[C@H](c2c(O)cc(O)c3c(=O)cc(-c4ccccc4Cl)oc23)[C@H](O)C1`, the Potency in the assay on UISO was 0.473 µM (active); in the assay with C33A, 1.26 µM (active); in the assay on CASKI, 0.708 µM (active); in the assay on Es-2, 0.708 µM (active); in the assay on HeLa, 0.794 µM (active); with PA-1, 0.447 µM (active). For the same compound, the Potency in the assay on Tov112D was 1.12 µM (active). The Potency result with JEG-3 is “inactive”.
Turning to `O=C(c1ccccc1)c1ccccc1`, the Potency entry in the assay with C33A, in the assay with CAOV3, in the assay with CASKI, with Es-2, with HeLa and in the assay on Hek293T was “inactive” in each case. For the same compound, the Potency result in the assay with JEG-3, in the assay on OV90, in the assay on PA-1, in the assay with SKOV3, with Tov-21-G and with Tov112D was “inactive” each time.
For the compound `CCCCCCCCCCCCCCCCCCNC(=O)OC1CCN(C(=O)OC[C@H](COC(=O)N(Cc2cccc[n+]2CC)C(=O)c2ccccc2OC)OC)CC1`, the Potency in the assay with MKL-1 was 11.9 µM (active); with MKL-2, 2.66 µM (active); in the assay with UISO it was 6.68 µM (active); in the assay on CAOV3, 15.8 µM (active); in the assay on CASKI, 15.8 µM (active); in the assay on OV90, 28.2 µM (active). The Potency is 12.6 µM (active) in the assay with PA-1, 20 µM (active) in the assay with SKOV3 and 25.1 µM (active) in the assay with Tov-21-G. Besides, the Potency entry with JEG-3 is “inactive”.
As to `CN1CCCN(C(c2ccccc2)c2ccc(Cl)cc2)CC1` (stereo not given), the Potency result in the assay with MCC-26, in the assay with C33A, with CAOV3, with Es-2, with HeLa and in the assay with JEG-3 was “inactive” each time. For the same compound, the Potency entry with PA-1 and with Tov-21-G was “inactive” in each case. In the assay on Tov112D, the Potency is 31.6 µM (active).
For the compound `O=C1NC2CCCCN2C12CCN(CCCN1c3ccccc3CCc3ccc(Cl)cc31)CC2` (stereo not given), the Potency in the assay with MKL-2 was 21.1 µM (active). Moreover, the Potency result with C33A, in the assay with HeLa, in the assay on JEG-3 and in the assay on Tov-21-G was “inactive” each time.
As for `CO/N=C(/C(=O)N[C@@H]1C(=O)N2C(C(=O)[O-])=C(C[n+]3ccn4ncccc43)CS[C@H]12)c1nsc(N)n1`, the Potency result in the assay with C33A, in the assay on CAOV3, in the assay on CASKI, in the assay on Es-2, in the assay with HeLa and with Hek293T was “inactive” throughout. Moreover, the Potency entry in the assay on JEG-3, with OV90, in the assay on PA-1, in the assay with SKOV3, in the assay on Tov-21-G and in the assay on Tov112D was “inactive” each time.
